Data as given in the supplement of paper PMC6555819.

Columns and labels:
Test in all cases: PBM binding z-score (relative to random genomic background probes); higher = stronger binding; sequences stand for … in GC…GCGATTGACAGCGTAGAATGAAGG
[1] = test system: FXR:RXRa (NR concentration 270 nM, RXRa partner concentration 90 nM)
In short: (§1)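 Binding z-scores take random background probes as their reference. They come from custom Agilent 4×180K protein-binding microarrays incubated 1 h with ligand-free nuclear receptor dimers, with antibodies against each partner (one per run) detecting binding. Scanned fluorescence was regression-normalized.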

[2] = test system: LXRa:RXRa (NR concentration 270 nM, RXRa partner concentration 90 nM)
In short: as §1

[3] = test system: LXRa homodimer (NR concentration 270 nM)
In short: as §1

[4] = test system: LXRb:RXRa (NR concentration 270 nM, RXRa partner concentration 90 nM)
In short: as §1

[5] = test system: LXRb homodimer (NR concentration 270 nM)
In short: as §1

[6] = test system: PPARa:RXRa (NR concentration 270 nM, RXRa partner concentration 90 nM)
In short: as §1

[7] = test system: PPARg:RXRa (NR concentration 180 nM, RXRa partner concentration 90 nM)
In short: as §1

[8] = test system: PPARg:RXRa 270nM:90nM, anti-RXR (NR concentration 270 nM, RXRa partner concentration 90 nM)
In short: as §1

[9] = test system: PPARg:RXRa 30nM:10nM, anti-RXR (NR concentration 30 nM, RXRa partner concentration 10 nM)
In short: as §1

[10] = test system: PPARg:RXRa 90nM:30nM, anti-RXR (NR concentration 90 nM, RXRa partner concentration 30 nM)
In short: as §1

[11] = test system: PPARg:RXRa DBDmut IVT, anti-RXR (DBD mutation: RXRa K156A/R161A, NR concentration 270 nM, RXRa partner concentration 90 nM)
In short: as §1

[12] = test system: PPARg:RXRa IVT, anti-PPARg (NR concentration 270 nM, RXRa partner concentration 90 nM)
In short: as §1

[13] = test system: PPARg DBDmut:RXRa IVT, anti-PPARg (DBD mutation: PPARg1 K132A/R137A, NR concentration 270 nM, RXRa partner concentration 90 nM)
In short: as §1

[14] = test system: PPARg DBDmut IVT, anti-PPARg (DBD mutation: PPARg1 K132A/R137A, NR concentration 270 nM)
In short: as §1

[15] = test system: PPARg homodimer (NR concentration 180 nM)
In short: as §1

[16] = test system: PXR:RXRa (NR concentration 270 nM, RXRa partner concentration 90 nM)
In short: as §1

[17] = test system: PXR homodimer (NR concentration 270 nM)
In short: as §1

[18] = test system: RARa:RXR (NR concentration 270 nM, RXRa partner concentration 90 nM)
In short: as §1

[19] = test system: RARa homodimer (NR concentration 270 nM)
In short: as §1

[20] = test system: RARb:RXRa (NR concentration 270 nM, RXRa partner concentration 90 nM)
In short: as §1

Sequence | PBM binding z-score [1] | PBM binding z-score [2] | PBM binding z-score [3] | PBM binding z-score [4] | PBM binding z-score [5] | PBM binding z-score [6] | PBM binding z-score [7] | PBM binding z-score [8] | PBM binding z-score [9] | PBM binding z-score [10] | PBM binding z-score [11] | PBM binding z-score [12] | PBM binding z-score [13] | PBM binding z-score [14] | PBM binding z-score [15] | PBM binding z-score [16] | PBM binding z-score [17] | PBM binding z-score [18] | PBM binding z-score [19] | PBM binding z-score [20]
CTCGAAAGGTCAGTTGAGGTGAGTATACGGATAA | 6.96 | 5.84 | 1.79 | 4.51 | 2.26 | 5.5 | 4.89 | 5.13 | 1.86 | 4.15 | 2.81 | 3.53 | 0.544 | 1.62 | 5.81 | 5.79 | 0.639 | 5.08 | 3.41 | –
TCTAGGAGGACACGAAGGTCAGAGCTTTCCAGAG | 1.27 | 0.762 | 0.19 | 0.856 | -0.833 | 2.05 | 0.882 | 2.09 | 2.49 | 2.5 | 1.91 | 1.99 | -0.157 | -1.05 | 0.55 | 1.72 | 0.568 | 1.83 | -0.482 | –
CCTACTGGGCCATTCAGAGGACATTGATCATATG | -0.067 | -0.34 | 0.339 | -0.405 | -0.12 | 0.0535 | 0.784 | 0.44 | -0.132 | -0.17 | 4.5 | 3.41 | 0.559 | -0.35 | -0.295 | -0.327 | 0.096 | -0.457 | -0.467 | –
TTACCAAGGTTAAAGGTCGTTGATGCACGCCTTG | 4.98 | 5.1 | 1.51 | 4.06 | 0.439 | 5.64 | 7.98 | 8.34 | 8.79 | 8.95 | 2.09 | 4.53 | 0.805 | 0.292 | 2.41 | 5.16 | 0.943 | 6.63 | 0.588 | 3.68
CCTAGCAGGCCAGGTTCACTCAAGCATTTCGCTT | 0.117 | 0.554 | -0.238 | 0.666 | -0.142 | 0.874 | -0.212 | -0.0179 | -0.854 | -0.512 | 0.866 | -0.316 | -1.77 | -0.982 | -0.179 | 0.776 | 0.391 | 0.488 | -0.298 | 0.579
TATTGTAGATCAAAGGTTAAGAAAGCCGAAGCCT | 1.52 | 2.61 | 0.529 | 2.07 | 0.724 | 4.99 | 8.15 | 8.41 | 7.59 | 9.21 | 1.27 | 4.2 | 1.1 | 1.23 | 1.87 | 2.16 | 0.399 | 3.1 | 0.703 | 2.07
GCATATAGGTAATTCAAGGTGAAAGTCCGATTGT | 0.457 | 4.97 | 0.799 | 2.13 | -0.412 | 1.9 | 0.967 | 1.51 | 0.0519 | 0.865 | 3.96 | 3.53 | 0.595 | 0.845 | 0.811 | 0.919 | 0.171 | 2.33 | 0.378 | 0.678
TTACCGAGGTGAAAGGTCGTTGATGCACGCCTTG | 3.99 | 3.64 | 0.332 | 3.53 | -0.52 | 5.85 | 9.29 | 8.26 | 7.84 | 9.2 | 3.24 | 5.19 | 0.609 | 0.681 | 2.03 | 4.58 | 0.0493 | 6.71 | -0.0852 | 3.11
TAGCCTAGCTCATTCAGGGGCCAGTATAGAAAGC | -0.836 | -1 | -1.16 | -0.368 | -0.132 | -1.13 | -0.0519 | -0.988 | -0.46 | -0.823 | -0.101 | -0.269 | -0.969 | -0.592 | -1.77 | -0.527 | -0.788 | -0.603 | -1.25 | -0.199
GCTGCTAGGTCAACTGAGGGTCAGCTAAAGCTCG | 5.12 | 4.47 | 1.48 | 3.45 | 0.289 | 4.35 | 3.55 | 4.15 | 0.901 | 2.72 | 4.93 | 4.17 | -0.389 | -0.635 | 4.56 | 4.5 | -0.492 | 5.93 | 0.262 | 4.83
TCTGCTAGGTCAGGTGGTCAGCTAACGAGCTGCC | 1.39 | 0.774 | -0.474 | 0.66 | 0.161 | 1.89 | 1.01 | 2.36 | 1.38 | 1.98 | 2.43 | 2.96 | -0.185 | -0.486 | -0.444 | 0.451 | -0.687 | 1.18 | -1.1 | 3.38
CCTACTGGGCCACGAAAGGTAATTGATTCAGTGA | -0.128 | -0.227 | -0.337 | -0.403 | -0.777 | 1.1 | 1.63 | 1.38 | -0.0637 | 0.669 | 5.29 | 5.07 | 0.766 | -0.144 | 0.00713 | -0.257 | -0.335 | -0.102 | 0.0551 | –
TGGCCTAGGTCATGCGGGCCAGTATAGTGTCGGC | 3.58 | 2.57 | -0.464 | 1.2 | -1.55 | 3.28 | 1.7 | 2.2 | 0.139 | 0.89 | 1.03 | 2.44 | -0.76 | -1.48 | 0.35 | 1.12 | -0.591 | 2.07 | -0.739 | 3.53
TAGCCTAGGACATGCGGGCCAGTATAGTGTCGGC | -0.531 | -0.882 | -1.1 | -1.16 | -1.2 | -0.741 | 0.232 | -0.867 | -0.747 | -0.931 | -0.985 | -0.448 | -1.11 | -0.53 | -1.04 | -0.867 | -0.905 | -0.797 | -0.552 | –
CCTACTGGGCCACGAAAGGTCCTTGATTCAGTGA | -0.183 | -0.157 | -0.498 | -0.372 | -0.947 | 1.21 | 1.24 | 1.23 | -0.391 | 0.635 | 5.26 | 4.89 | -0.745 | -0.678 | -0.351 | -0.149 | -0.492 | 0.131 | -0.655 | 0.686
